High-throughput results (PubChem BioAssay)
An excerpt weighted towards active compounds, which were near 5.6% of everything screened.
RORg inh: ROR gamma (mouse) transcription inhibition; P51450; Drosophila S2 Gal4-RORgamma UAS-luciferase reporter, 20 h; Potency, µM (series often up to 53.6 µM), for inactives: at the highest dose activity change, negative = inhibition, actives largely listed as inhibitors; hit rate 5.4% among 310,000; note: potency is the fitted concentration of half-maximal effect; nearly all actives have a fitted effect of over 60% in size
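In this cell-based reporter format, copper sulfate (700 uM final) drives Gal4–ROR gamma fusion expression from a metallothionein promoter in Drosophila Schneider cells; compounds preincubated 1 hr, reporter read after 20 hr at ambient temperature.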
Gal4-VP16 FLuc: inhibits Gal4-VP16 luciferase reporter, ROR gamma counter-screen; Drosophila S2 Gal4-VP16 UAS-luciferase, luminescence, 20 h; Potency, µM (highest dose often 53.6 µM), without a hit: at the highest dose activity, negative = inhibition, most hits filed as inhibitors; hit rate 3.5% among 310,000; AID 2546;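 note: Gal4-VP16 expression switched on by copper sulfate through the metallothionein promoter; potency is the fitted concentration of half-maximal effect; nearly all actives have a fitted effect of over 50% in size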
PKM2 act: increases activity of human pyruvate kinase M2. Potency, µM (top dose mostly 57.5 µM), without a hit: at the highest dose activation, usual class: activators. P14618. hit rate 0.34% among 260,000. purified PKM2, Kinase-Glo ATP luminescence, activation; response scale: 0% is enzyme alone, no compound. AID 1631; note: potency is the fitted concentration of half-maximal effect; nearly all actives have a fitted effect of over 55% in size
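ATP formation by purified human PK-M2, quantified via coupled luciferase luminescence after 1 h at room temperature with 0.1 mM ADP and 0.5 mM PEP final.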
Six1-Eya2 blk: inhibitors of human Six1/Eya2 interaction. hit rate 0.56% among 360,000. AlphaScreen GST-Six1/His-Eya2 binding, biochemical; hits give low values. activity change, % (concentration not given with the values). Q15475+O00167; in the data active = activity change below about -65%; inconclusive = mostly about -30% to -63%
Target sequence (O00167 whole entry, looked up): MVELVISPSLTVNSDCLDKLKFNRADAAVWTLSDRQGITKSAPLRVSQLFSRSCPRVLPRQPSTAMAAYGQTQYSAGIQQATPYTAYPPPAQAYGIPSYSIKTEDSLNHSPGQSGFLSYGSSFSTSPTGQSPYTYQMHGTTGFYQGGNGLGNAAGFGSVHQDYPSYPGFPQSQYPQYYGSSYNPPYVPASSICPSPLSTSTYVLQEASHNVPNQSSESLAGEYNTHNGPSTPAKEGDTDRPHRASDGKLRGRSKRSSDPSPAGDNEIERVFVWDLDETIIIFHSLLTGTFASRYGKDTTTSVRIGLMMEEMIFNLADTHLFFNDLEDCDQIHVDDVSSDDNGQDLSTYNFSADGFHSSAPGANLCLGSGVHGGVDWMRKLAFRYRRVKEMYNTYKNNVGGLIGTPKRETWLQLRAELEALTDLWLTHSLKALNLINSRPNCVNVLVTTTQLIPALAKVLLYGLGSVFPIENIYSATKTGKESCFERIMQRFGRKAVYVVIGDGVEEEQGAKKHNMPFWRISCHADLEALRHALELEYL
Target sequence (Q15475 whole entry, looked up): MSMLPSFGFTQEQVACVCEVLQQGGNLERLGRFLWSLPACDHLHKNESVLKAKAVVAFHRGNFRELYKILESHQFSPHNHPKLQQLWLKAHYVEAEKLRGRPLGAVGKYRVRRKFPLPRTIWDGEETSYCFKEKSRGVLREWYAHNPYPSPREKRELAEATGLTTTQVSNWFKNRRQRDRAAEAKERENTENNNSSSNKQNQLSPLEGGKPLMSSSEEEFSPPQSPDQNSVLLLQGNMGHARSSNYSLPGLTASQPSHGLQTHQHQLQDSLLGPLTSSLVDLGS
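Compounds are tested against tagged Six1 and Eya2 proteins bridged by glutathione donor and nickel acceptor beads; after a one-hour incubation at 37 °C without light, AlphaScreen emission is recorded.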
CtBP-E1A blk: blocks the CtBP interaction with E1A; activity change, % (no concentration beside the values); AlphaScreen GST-E1A/His-CtBP binding, 1536-well; hits give low values; AID 651724; hit rate 0.49% among 340,000; in the data active = activity change below about -65%; inconclusive = mostly about -30% to -63%
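Steps: dispense buffer (Tris pH 8.0, NaCl 300 mM, TCEP 1 mM, BSA, Tween 20); add 5X protein mix (GST-E1A, His-CtBP, 125 nM each); pin 23 nL compound; 2 h at 37 °C, dark; add 5X beads (50 ug/mL); 1 h; read.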
An asterisk follows results filed as active; ? = inconclusive; . = not tested or not shown; [ ] = remark or other dose. Unless noted, calls come from the whole dose curve; as a rule, active = well fitted curve in the direction sought with a large enough effect; inconclusive = small, poorly fitted or top-dose-only effect, or another doubt; inactive = no such curve, though single readings can be large; an effect the other way counts as inactive or inconclusive. % is set by controls: 0 for no effect and ±100 for the full control effect.

SMILES | RORg inh | Gal4-VP16 FLuc | PKM2 act | Six1-Eya2 blk | CtBP-E1A blk
Cc1cc(C)n(-c2nc3ccccc3nc2N2CCN(S(=O)(=O)c3ccc(F)c(C)c3)CC2)n1 | -10% | 6% | 10µM* | 0 | 8
CN(C)c1ccc(/C=C/c2c([N+](=O)[O-])c(=O)n(C)c(=O)n2C)cc1 | 3% | -4% | . | -1 | -15
Cc1nnc(NC(=O)c2ccc(S(=O)(=O)N3CC(C)CC(C)C3)cc2)o1 (stereo not drawn) | 1.4µM* | 1.4µM* | -5% | -25 | -24
Cc1ccc2[nH]c3c(N4CCN(Cc5ccccc5)CC4)ncnc3c2c1 | ? | 3.5µM* | -3% | -28 | -13
COc1ccc(-c2cc(=O)c3cc(OC)ccc3o2)cc1 | -14% | 3% | -1% | 3 | -4
O=C1OCCC1Sc1nc2cc(Cl)ccc2n1Cc1ccccc1 (stereo not drawn) | 13µM* | ? | 4% | 0 | 3
COc1cc2c(cc1OC)C1O[C@](c3ccsc3)(C2)Oc2c1c(=O)oc1ccc(F)cc21 | 30%[10 µM] | -23%[10 µM] | 3%[11.5 µM] | . | .
Cc1ccc(C)c(NC(=S)c2ccccn2)c1 | 0.32µM* | 1.3µM* | -9% | ? | -67*
CCOc1ccc(N2C(=O)CC(N)C2=O)cc1 (stereo not drawn) | 1.1µM* | 3.2µM* | 17% | -1 | 2
O=C(O)c1ccc(CN2C(=O)c3cccc4c([N+](=O)[O-])ccc(c34)C2=O)cc1 | ? | 7.1µM* | . | 3 | 3
COc1ccc(S(=O)(=O)N2CCCCC2)cc1NC(=O)c1cncc(Br)c1 | . | . | . | -1 | 7
CCOc1ccc(/C=C2\SC(=S)N(CCC(=O)O)C2=O)cc1 | 1.1µM* | -3% | -1% | 0 | -10
O=C(NCc1ccccc1)c1ccc(/C=N/O)nc1 | 5µM* | 2% | 2% | ? | -20
O=C(NC(=S)N1CCN(C(c2ccccc2)c2ccccc2)CC1)c1ccc(S(=O)(=O)N2CCOCC2)cc1 | 0.32µM* | 0.028µM* | -15% | -12 | -1
O=C(N/N=C/c1ccncc1)c1ccc(-n2cccc2)cc1 | -6% | -4% | 0% | -4 | -6
Cc1ccc(NC(=S)Nc2ccc(OC(F)F)c(Cl)c2)cc1Cl | 13µM* | ? | 2% | 0 | 0
CSc1cccc(CN2CCN(CCC(C)C)C(CCO)C2)c1 (stereo not drawn) | 0% | -1% | -2% | 1 | 1
Cc1ccc2nc(-c3ccccn3)c(Nc3ccccc3C)n2c1 | 14µM* | -7%[10 µM] | 6% | ? | -91*
COC(=O)C(Cc1ccc(O)cc1)NC(=O)c1ccccc1 (stereo not drawn) | 2.2µM* | ? | -2% | 2 | 2
CCc1ccccc1NC(=O)NC1CCCCCCC1 | 19% | 3% | -2% | 1 | 5
O=C(Cc1ccc(Nc2nc(=S)[nH]c3ccccc23)cc1)NC1CCCCC1 | -12% | -20% | 4% | . | .
Cc1cc(C)n(-c2ccc(C(=O)N3CCC(CO)(Cc4ccccc4)CC3)cc2)n1 | 2.5µM* | ? | 0% | 1 | 3
CCCn1c(=O)c(C(=O)NCc2cccnc2)c(O)c2ccccc21 | -23% | -1% | 7% | 3 | 10
O=C(Nc1nc(-c2ccccc2)cs1)c1ccccc1NS(=O)(=O)c1ccc(F)cc1 | ? | 5.6µM* | 6% | -10 | -2
CN1C/C(=C/c2ccc(B(O)O)cc2)C(=O)/C(=C/c2ccc(B(O)O)cc2)C1 | 2µM* | 4.5µM* | . | . | .
SMILES | RORg inh | Gal4-VP16 FLuc | PKM2 act | Six1-Eya2 blk | CtBP-E1A blk
CCn1c(CSCc2ccc(Cl)cc2)n[nH]c1=S | 2.2µM* | 7.1µM* | 8% | -3 | -24
Cn1cc(Cl)c(-c2n[nH]c(=S)n2-c2ccccc2)n1 | -40% | -6% | -1% | -4 | -1
O=C(COc1ccc2c3c(c(=O)oc2c1)CCCC3)N1CCN(c2ccccc2)CC1 | 5% | 21% | . | 3 | .
C=CCSc1nnc(-c2cc3c(C(F)(F)F)nn(C)c3s2)n1C | -5% | 1% | 0% | -10 | -2
S=c1[nH]cnc2scc(-c3ccc(Br)cc3)c12 | 0.5µM* | 0.63µM* | 3% | -2 | -1
O=C(CSc1ccc(F)cc1)N1CCN(S(=O)(=O)c2ccccc2)CC1 | -5% | 0% | 3.2µM* | -1 | .
Oc1cc2ccccc2nc1-c1ccccc1Cl | 29% | 6% | 0% | -1 | 0
Cc1cc(=O)n2nc(N3CCC(C(=O)NCc4ccccc4Cl)CC3)sc2n1 | 4% | -7% | . | -11 | ?
CC1CCCCN1S(=O)(=O)c1ccc(C(=O)Nc2nnc(-c3ccco3)o2)cc1 (stereo not drawn) | 0.71µM* | 0.63µM* | 3% | -26 | -18
CCCn1c(=O)c(C(=O)Nc2cccc(C)c2)c(O)c2ccccc21 | ? | 13µM* | -4% | 16 | .
CC(=O)Nc1ccc(C(=O)NC2CCSc3ccccc32)cc1 (stereo not drawn) | -12% | 14% | -1% | 3 | -1
Cc1ccc(OC(=S)Nc2ccc(F)cc2)cc1 | -18% | 1% | 2% | -8 | -8
FC(F)(F)c1cccc(NC(=S)NCc2ccc(Cl)cc2)c1 | 8.9µM* | ? | 0% | 11 | 8
COc1ccc(C(=O)Nc2ccc(NC(=O)c3cccs3)cn2)cc1 | 0.22µM* | 9% | -3% | 5 | 3
Cc1ccccc1C(=O)c1c[nH]c(C(=O)NCC2CCCO2)c1 (stereo not drawn) | 37% | 12% | -2% | 2 | 0
CCOC(=O)NC(=O)C(/C=N/c1sccc1C(=O)OC)=C(\C)O | -21% | -12%[10 µM] | -7% | -1 | -19
C/C(=N\NC(=S)NC1CCCCC1)c1cccc(C(F)(F)F)c1 | ? | 2.5µM* | 7% | 5 | -4
O=C(COC(=O)c1cc(Cl)ccc1O)NCCC1=CCCCC1 | . | . | . | -1 | 8
Cc1ccsc1/C=N/NC(=O)c1nnn(-c2nonc2N)c1C(C)C | 11µM* | 18µM* | . | 2 | .
CN1c2ccsc2C(O)=C(C(=S)Nc2ccccc2)S1(=O)=O | 10µM* | ? | -6% | 1 | 4
Cc1ccc(C(=O)O/N=C(\N)c2ccccn2)cc1 | 8.9µM* | 13µM* | -88% | 5 | 4
CCOC(=O)N1CCN(C(=O)c2ccc3oc(CCCc4ccccc4)nc3c2)CC1 | 15% | -12% | -3% | 1 | -1
O=C(CCn1c(=O)oc2ccc(Cl)cc21)N1CCN(Cc2ccccc2)CC1 | 6% | -2% | . | 2 | 1
Cc1ccc(C(=O)Sc2cccccc2=O)cc1 | 1.8µM* | 2.2µM* | . | -77* | -89*
OC(COc1ccc(CNCCc2ccccc2F)cc1)CN1CCCCC1 (stereo not drawn) | 28% | 3% | 18% | 1 | .
N#CC1=C(C2CC2)CC(c2ccccc2)C(C#N)=C1N (stereo not drawn) | -7% | 15% | 0% | -12 | 8
CCCCN(CC)Cc1ccc(CNC(=S)Nc2ccc(C)cc2Cl)o1 | 16µM* | -27% | -2% | -1 | -7
